Shown are actives, neighbours in structure and some others; about 1.6% of the full set was active somewhere.
KCNQ2 enhance = potentiators of rat KCNQ2 potassium channel; O88943; CHO-K1 KCNQ2, FluxOR thallium flux fluorescence; hits give high values; B-score at 10 µM; 310,000 compounds, 0.54% hits; AID 2239;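 active = fluorescence ratio B-score at least 3 SD of library B-scores, with initial fluorescence B-score within 3 of them, cut at about 5.3 in these data; same plate scores as AID 2156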;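 also: B-score of peak minus minimum over baseline fluorescence ratio after K+ and Tl+ stimulus; positive B-score means potentiation of KCNQ2 with more thallium influx and brighter signal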
KCNQ2 inh = KCNQ2 (rat) channel inhibition. O88943. CHO-K1 KCNQ2, FluxOR thallium flux, 20 min; hits give low values. B-score at 10 µM. 310,000 compounds, 1.1% hits;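 active = fluorescence ratio B-score at most minus 3 library SDs, with starting brightness B-score within 2 library SDs, cut at about -5.5 in these data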
Kir21 conf inh = confirmation of mouse Kir2.1 potassium channel inhibitors; AID 2032; Tl flux remaining, % of negative control (hits give low values), % at 10 µM; Kir2.1-expressing cells, FluxOR thallium flux fluorescence; hits give low values; shares compounds with KCNQ2 enhance; 2,300 compounds, 41% hits;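 active = Primary-screen hit whose thallium flux fell at least 3 control SD below untreated wells in both duplicates, with normal baseline fluorescence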;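 also: 0% = blank wells without stimulus and 100% = stimulated no-compound controls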
Target sequence (P35561 whole entry, looked up): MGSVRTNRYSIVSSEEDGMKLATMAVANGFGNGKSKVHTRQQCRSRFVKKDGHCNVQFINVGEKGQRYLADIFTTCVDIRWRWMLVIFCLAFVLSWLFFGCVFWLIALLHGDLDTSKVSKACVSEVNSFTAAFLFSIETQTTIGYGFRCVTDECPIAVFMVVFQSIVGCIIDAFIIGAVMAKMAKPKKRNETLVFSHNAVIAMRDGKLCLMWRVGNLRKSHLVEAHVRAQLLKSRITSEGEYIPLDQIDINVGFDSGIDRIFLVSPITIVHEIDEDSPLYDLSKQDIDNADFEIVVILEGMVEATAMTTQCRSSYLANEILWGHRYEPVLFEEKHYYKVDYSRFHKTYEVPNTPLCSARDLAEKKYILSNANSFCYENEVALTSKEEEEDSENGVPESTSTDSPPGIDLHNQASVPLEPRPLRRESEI
HEK293 Tl flux = parental HEK293 activity in Kir2.1 inhibitor counter-screen; AID 2105; parental HEK293 cells, FluxOR thallium flux fluorescence; 0% = unstimulated blank wells; FluxOR signal as % of negative control (100 = no effect), % at 10 µM; 2,300 compounds, 19% hits; shares compounds with KCNQ2 enhance;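 active = dye signal at least 3 control SD above or below untreated wells in both duplicates, raw fluorescence within 3, either direction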;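 also: percent is based on the flux ratio of peak minus minimum fluorescence over baseline F0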
CHO-K1 Tl ctr = parental CHO-K1 activity in KCNQ2 potentiator counter-screen; 1,200 compounds, 43% hits; shares compounds with KCNQ2 enhance; activity increase over 3SD of controls, % at 10 µM; parental CHO-K1 cells, FluxOR thallium flux fluorescence; zero = vehicle mean+3SD, 100% = vehicle-minus-blank window;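 active = signal rise of at least 3 SD above the untreated control mean, in both duplicate wells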;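 also: counter screen of KCNQ2 potentiator hits so any rise reflects channel-independent effects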
KCNQ1 pot spec = human KCNQ1 counter-target activity of KCNQ2 potentiators | 1,200 compounds, 28% hits | AID 2283 | activation over 3SD threshold, % at 10 µM | shares compounds with KCNQ2 enhance | CHO KCNQ1 stable, FluxOR thallium flux fluorescence; beyond 3SD, as % of vehicle-control signal;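 active = fluorescence ratio rise of at least 3 SD of vehicle wells above their mean, in both replicate wells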;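 also: 0% = vehicle mean plus 3 SD and 100% = vehicle minus unstimulated blank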
KCNQ2 pot confirm = confirmation of rat KCNQ2 potassium channel potentiators; AID 2287; 1,200 compounds, 68% hits; potentiation, less the hit threshold, % at 10 µM; CHO-KCNQ2 cells, FluxOR thallium flux fluorescence; shares compounds with KCNQ2 enhance;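 active = fluorescence ratio rising 3 SD or more over the vehicle control mean in both replicates, plus primary screen hit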;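 also: peak minus minimum thallium fluorescence divided by baseline after K/Tl stimulus; 0% = vehicle mean plus 3 SD and 100% = vehicle minus unstimulated blank difference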
Kir21 spec = tests whether KCNQ2 potentiators also affect mouse Kir2.1. 1,200 compounds, 2% hits. shares compounds with KCNQ2 enhance. HEK293 Kir2.1, FluxOR thallium flux fluorescence. activity over 3SD threshold, % at 10 µM;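 active = fluorescence ratio rise of at least 3 SD above the vehicle-control mean, seen in both replicates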;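 also: 0% = vehicle mean plus 3 SD and 100% = vehicle minus no-stimulus blank window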
KCNQ2 W236L pot = potentiates the retigabine-insensitive rat KCNQ2 W236L mutant channel. shares compounds with KCNQ2 enhance. CHO KCNQ2-W236L, automated patch clamp current. current increase over 3SD of negative controls (%), hits give high values, % at 25 µM. 940 compounds, 10% hits. AID 2558;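 active = current increase at least 3 SD of the untreated controls above them in both duplicate recordings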
An asterisk follows results filed as active; i = inactive; / = not tested or not shown.

SMILES	KCNQ2 enhance	KCNQ2 inh	Kir21 conf inh	HEK293 Tl flux	others
Cc1nc(C)n(CCNC(=O)c2ccco2)n1	0.6	i	/	/
Cc1ccc(OCC(=O)NCCNC(=O)c2ccncc2)cc1	/	i	/	/
O=C(NCCCc1ccc(F)cc1)C1CCC(=O)N(CC2CCCCC2)C1 (stereo not given)	/	i	/	/
Cc1occc1C(=O)Nc1cccc2ccccc12	11*	i	i	i	CHO-K1 Tl ctr=11*;KCNQ1 pot spec=-16;KCNQ2 pot confirm=56*;Kir21 spec=-38;KCNQ2 W236L pot=i
CC1SC2(NC1=O)C1CC3CC(C1)CC2C3 (stereo not given)	/	i	/	/
CCOc1ccc(NCc2nnc(SCC(=O)Nc3nc(-c4ccccc4)cs3)n2-c2ccccc2)cc1	0.63	i	/	/
CC(C)n1cnc2c(N(C)c3ccccc3)nc(N(CCN(C)C)Cc3ccccc3)nc21	/	i	48%*	i
Cc1cc(C)n(-c2nc3ccccc3c(=O)n2OCc2ccc(F)cc2)n1	/	i	/	/
Cc1cc(C)c(NC(=O)C2CC3CCC2C3)c(C)c1 (stereo not given)	28*	i	i	i	CHO-K1 Tl ctr=-6;KCNQ1 pot spec=-12;KCNQ2 pot confirm=112*;Kir21 spec=-21;KCNQ2 W236L pot=i

Bioassay records deposited in PubChem BioAssay by Johns Hopkins Ion Channel Center.
